Reference: PubChem BioAssay (NCI)
The panel holds about 79,000 compounds, 15% with a hit somewhere; the sample as a whole holds those more often. The source made the active and inactive calls. Cut-off read from the data, not from the text of the source: active = growth inhibition above about 70%; inactive = the rest. Where a SMILES comes first, the peptide text is derived from it. [ ]: non-standard residue; d: D form. Hpg = N[CH](C(=O)O)c1ccc(O)cc1

Assays:
[1] = NCI Yeast Anticancer Drug Screen. Data for the rad50 strain (AID 155);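 note: 0% = growth of vehicle-only cultures of the same strain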; conditions: S. cerevisiae rad50 strain growth inhibition; at 50.0 µM; hits give high values
Outline: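 Readout: growth inhibition relative to vehicle-treated cultures. Compound exposure was carried out in a genetically defined yeast strain deficient in DNA damage repair.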

[2] = NCI Yeast Anticancer Drug Screen. Data for the mec2-1 strain (AID 157); conditions: S. cerevisiae mec2-1 strain, at 50.0 µM, hits give high values
Outline: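 Mutant yeast (mec2-1) grown with compound; growth inhibition relative to vehicle control reported.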

[3] = NCI Yeast Anticancer Drug Screen. Data for the sgs1 mgt1 strain (AID 161);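 note: 0% = growth of cultures given vehicle only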; conditions: S. cerevisiae sgs1 mgt1 strain, at 50.0 µM, hits give high values
Outline: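 This yeast growth screen uses a strain with defined DNA-repair lesions; compound-treated growth is compared with vehicle-treated growth.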

[4] = NCI Yeast Anticancer Drug Screen. Data for the cln2 rad14 strain (AID 165);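 note: 0% = growth equal to vehicle treated cultures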; conditions: S. cerevisiae cln2 rad14 strain, at 50.0 µM, hits give high values
Outline: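 Readout is yeast growth inhibition versus vehicle-treated controls, using a strain with cln2 and rad14 alterations exposed to compound.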

[5] = NCI Yeast Anticancer Drug Screen. Data for the bub3 strain (AID 167); conditions: S. cerevisiae bub3 mutant strain, at 50.0 µM, hits give high values
Outline: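 Readout: yeast growth inhibition, expressed relative to vehicle-only wells. The test organism is a mutant strain from a panel with lesions in DNA repair or checkpoint genes.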

[6] = NCI Yeast Anticancer Drug Screen. Data for the mlh1 rad18 strain (AID 175); conditions: S. cerevisiae mlh1 rad18 strain growth inhibition; at 50.0 µM; hits give high values
Outline: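 Genetically defined yeast (DNA repair-deficient) exposed to compounds; growth inhibition determined relative to vehicle.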

Measured: growth inhibition

COc1ccc(OC)c2c1ccc1c(C)c3ccccc3c(C)c12
inactive: [1] 12.2% | [2] -1.1% | [3] 14.2% | [4] 6.8% | [5] 34.1% | [6] 26.2%

O=C(CC(=O)Nc1ccccc1)N/N=C/c1cc(N=Nc2ccc(Br)cc2)ccc1O
inactive: [1] 16.4% | [2] 24.9% | [3] 53% | [4] 4.65% | [5] 0.2% | [6] 29%

CC(NC(=O)OC(C)(C)C)C(=O)NC(Cc1ccccc1)C(=O)NCC(=O)ON=C1CCCC1 (configuration not stated)
inactive: [1] 37.1% | [2] 4.1% | [3] 32.6% | [4] 7.3% | [5] 1.9% | [6] 23.6%

COc1cc([C@H]2CC(=O)C[C@H](c3cc(OC)c(OC)c(OC)c3)C23C(=O)c2ccccc2C3=O)cc(OC)c1OC
inactive: [1] -3% | [2] 11.9% | [3] -8.7% | [4] 29.5% | [5] 0.45% | [6] 7%

C[N+](C)(C)c1ccc(C(N)C(=O)O)cc1 (configuration not stated)
inactive: [1] -7.7% | [2] -18.3% | [3] -17.1% | [4] -30.1% | [5] -41.7% | [6] 2.8%

C1CC(CCC2CCNCC2)CCN1
inactive: [1] 1.6% | [2] 1.15% | [3] 4.15% | [4] -13.4% | [5] 11.7% | [6] 1.55%

Cc1cc2ccccc2c[n+]1C1CCc2ccccc2C1=O (configuration not stated)
inactive: [1] 7.1% | [2] 5.6% | [3] 30.6% | [4] 24% | [5] 3.4% | [6] 20.2%

CN(C)c1ccc(N=O)c(O)c1
inactive: [1] -3.35% | [2] -6.45% | [3] -63% | [4] 13.6% | [5] -15.8% | [6] 3%

O=C(/C=C/c1ccc(OCCSCCCCCCCCCCSCCOc2ccc(/C=C/C(=O)c3ccc(Cl)cc3)cc2)cc1)c1ccc(Cl)cc1
inactive: [1] -26.9% | [2] -25.1% | [3] -21.9% | [4] 13.7% | [5] -8.95% | [6] -29.9%

C/C(=N\NC(=S)N1CCCCCC1)c1nccs1
inactive: [1] 3.95% | [2] 0.25% | [3] -1.5% | [4] -18% | [5] -6.9% | [6] 2.15%

ON(C(=NCc1ccccc1)c1ccccc1)c1ccccc1
inactive: [1] 2.25% | [2] 10.6% | [3] 9.65% | [4] -17.4% | [5] 12.4% | [6] 14.7%

CCCCCCCOC(=O)c1ccccc1Cl
inactive: [1] 7.3% | [2] -10.1% | [3] 23.4% | [4] -6.7% | [5] 13.9% | [6] 2%

c1ccc(COc2ccc3c(c2)CN(Cc2ccccc2)CO3)cc1
inactive: [1] -21.1% | [2] -28.9% | [3] 33.6% | [4] -18.6% | [5] 62.2% | [6] -9.1%

Cc1cc(-c2ccccc2)[nH]c1-c1nccc2ccccc12
inactive: [1] 4.1% | [2] 8% | [3] 0.8% | [4] 24% | [5] -4.5% | [6] 4.7%

COC(OC)c1cccc2c1C(=O)CCC1(CC2)OCCCCO1
inactive: [1] 0.3% | [2] -21.1% | [3] -22.8% | [4] 3.6% | [5] -39.9% | [6] -11.2%

CC(Cc1ccccc1)Nc1ncnc2c1ncn2C1OC(CO)CC1O (configuration not stated)
inactive: [1] 7.5% | [2] 2.35% | [3] 12.6% | [4] 1.6% | [5] 2.3% | [6] -11.7%

Cc1ccc(Sc2ccc3ccccc3c2)nc1
inactive: [1] 6.75% | [2] -8.2% | [3] -17.6% | [4] -12.2% | [5] 5.05% | [6] -16.9%

COc1ccc(NC(=O)c2c(Br)c(Br)c(Br)c(Br)c2C(=O)O)c(Cl)c1
active: [1] 92.5% | [2] 88.7% | [3] 92% | [4] 83.5% | [5] 90.3% | [6] 95.2%

Nc1ncnc2c1ncn2CCCCCO
inactive: [1] 5.15% | [2] 49.7% | [3] 13.7% | [4] 7.35% | [5] 3.45% | [6] 13.3%

Cc1[nH]n(-c2ccccc2)c(=S)c1C(=O)c1ccccc1
inactive: [1] -11.7% | [2] 1.05% | [3] 2.55% | [4] 1.7% | [5] 2.25% | [6] 0.45%

CC1COCOC1c1ccc2c(c1)OCO2 (configuration not stated)
inactive: [1] 17.6% | [2] 4% | [3] 6% | [4] 9.45% | [5] -9.45% | [6] -15.8%

CCC(C#N)N(Cc1cccc(CN(C(C)=O)C(C#N)CC)c1)C(C)=O (configuration not stated)
inactive: [1] -5.9% | [2] -11.7% | [3] -4.15% | [4] -29.9% | [5] -25.7% | [6] -43.9%

S=C(SNC1CCCCC1)SNC1CCCCC1
inactive: [1] -65.5% | [2] -14.2% | [3] 4.25% | [4] -13.4% | [5] 9.35% | [6] 6.25%

CNc1ccc(/C=C/c2ccnc3ccccc23)cc1
inactive: [1] 31.2% | [2] 46.2% | [3] 68.3% | [4] 27.6% | [5] 42.1% | [6] 49.8%

O=C(O)c1nc(-c2ccc(S(=O)(=O)O)cc2)[nH]c1C(=O)O
inactive: [1] -7.15% | [2] -0.25% | [3] 14% | [4] -24.8% | [5] -6.05% | [6] -3.6%

CCC(C(=O)NC(C)c1ccc(-c2ccccc2)cc1)c1ccccc1 (configuration not stated)
inactive: [1] 5.1% | [2] 7.55% | [3] 10% | [4] 13.2% | [5] 12.5% | [6] -4.7%

CC1(C)CC(=O)C(C)(CCc2ccccc2)C(=O)C1
inactive: [1] -2.8% | [2] 8.9% | [3] 13.7% | [4] -44.6% | [5] -11.4% | [6] -6.65%

CCCCCCCCNc1ncnc2[nH]ncc12
inactive: [1] 7.15% | [2] 11.3% | [3] 22.1% | [4] 6.5% | [5] 47.2% | [6] 13.9%

ClC(Cl)=C(Cl)C1(Cl)CC1COCc1ccccc1 (configuration not stated)
inactive: [1] 45.5% | [2] -10.1% | [3] -4.05% | [4] 17.9% | [5] -7.85% | [6] -3%

CSc1ccc(C)c(/C=N/Nc2ccc([N+](=O)[O-])cc2[N+](=O)[O-])c1
inactive: [1] 7.05% | [2] 26.9% | [3] 18.4% | [4] -13.6% | [5] 0.5% | [6] 3.25%

COc1cc(/C=C(\C)c2ccc3c(c2)OCO3)cc(OC)c1OC
inactive: [1] 15% | [2] 12.6% | [3] 35% | [4] 5.15% | [5] 12.8% | [6] -5.85%

N#CC(NCc1ccccc1)C(O)c1ccccc1 (configuration not stated)
inactive: [1] 17.8% | [2] 11% | [3] 2.25% | [4] 16.8% | [5] 9.25% | [6] 11.9%

CCSC(C(O)C(O)C(O)C(O)CO)n1cnc2c(SC)ncnc21 (configuration not stated)
inactive: [1] 20.1% | [2] -15.3% | [3] 1.05% | [4] -26% | [5] -4.95% | [6] -3.85%

N#Cc1ccc(OCCCCCOc2ccc([N+](=O)[O-])cc2)cc1
inactive: [1] 19.4% | [2] 11.6% | [3] 8.65% | [4] 12.8% | [5] 13.9% | [6] 4.4%

CN(CCO)c1nc2c(c(=O)[nH]1)CCC2
inactive: [1] -3.55% | [2] -21.8% | [3] -43% | [4] -5.25% | [5] -19.4% | [6] -21.8%

CC(C)CC(N)C(=O)NC(C(=O)O)c1ccc(O)cc1 (configuration not stated) (H-Leu-[Hpg]-OH; configuration not given here)
inactive: [1] -5.3% | [2] -10.1% | [3] 3.4% | [4] -20.4% | [5] 2.7% | [6] 15.8%

CN1CCCN(C)CCCN(C)CCCN(C)CCC1
inactive: [1] -19.8% | [2] -2.45% | [3] 7.6% | [4] -4.65% | [5] -24.6% | [6] 11.8%

Cc1ccc2nc(N(C)C)nc-2c2[nH]c(=O)[nH]c12
inactive: [1] -28.9% | [2] -31.6% | [3] -12.2% | [4] 3.9% | [5] -28.9% | [6] -19.3%

Cc1nc(C(=O)O)ccc1O
inactive: [1] 3.05% | [2] 16% | [3] -1.05% | [4] -3.2% | [5] 0.45% | [6] 4%

CC(C)NC(=O)NCCc1c[nH]c2ccccc12
inactive: [1] -49.9% | [2] -11.8% | [3] 1.85% | [4] 6.95% | [5] 16.2% | [6] -13.2%

O=C(O)C(Br)Cc1cccc([N+](=O)[O-])c1 (configuration not stated)
inactive: [1] 9.4% | [2] -9.35% | [3] 10.6% | [4] -5.65% | [5] 3.45% | [6] 17.7%

S=c1nc[nH]c2c1ncn2C1OC(COCc2ccccc2)C(OCc2ccccc2)C1OCc1ccccc1 (configuration not stated)
inactive: [1] 31.2% | [2] 15.1% | [3] 17.4% | [4] 14.7% | [5] 2.1% | [6] 5.9%
